Reference: US20060069055, “Delivery of polynucleotides” (published 2006)

The sequences below were run against NF-kB p65/p50 heterodimer (Homo sapiens, UniProt Q04206;P19838 Q04206:1-551,P19838:1-433) (assay: EMSA; Table 3 gives 58 for PO). Details: protein: extract; tags: nuclear extract of LPS-stimulated THP-1 cells; dsDNA, one strand shown.
Excerpt: The EMSA assay was employed to characterize oligonucleotide decoys for the NF-κB transcription factor. […] Using the above modified oligonucleotides to compete for binding for the above-mentioned NF-κB family members, it was possible to compare the binding affinity of these oligonucleotides against the high affinity radiolabeled probe and each other. This assay has also enabled the design of a decoy which selectively binds particular members of the NF-κB family. By using increasing concentrations of various oligonucleotides, it was observed that, by deleting or changing targeted residues in the binding site, it was possible to specifically decrease the binding of the decoy molecule to p50/p50 homodimers, while retaining the affinity for p65/p50 and cRel/p50 heterodimers.
The NF-κB gel shift assays (EMSA) were performed as follows. A double-stranded oligonucleotide containing a consensus NF-κB binding site (5′ […].GGC 3′) (SEQ ID NO: 26) was end-labeled with γ³²P-ATP using T4 Polynucleotide Kinase (Promega). […] The dried gels were imaged and quantitated using a Typhoon 8600 Phosphorlmager (Amersham) and ImageQuant software. […]

Chain of NF-kB p65/p50 heterodimer (Q04206 whole entry, chain 1 of 2): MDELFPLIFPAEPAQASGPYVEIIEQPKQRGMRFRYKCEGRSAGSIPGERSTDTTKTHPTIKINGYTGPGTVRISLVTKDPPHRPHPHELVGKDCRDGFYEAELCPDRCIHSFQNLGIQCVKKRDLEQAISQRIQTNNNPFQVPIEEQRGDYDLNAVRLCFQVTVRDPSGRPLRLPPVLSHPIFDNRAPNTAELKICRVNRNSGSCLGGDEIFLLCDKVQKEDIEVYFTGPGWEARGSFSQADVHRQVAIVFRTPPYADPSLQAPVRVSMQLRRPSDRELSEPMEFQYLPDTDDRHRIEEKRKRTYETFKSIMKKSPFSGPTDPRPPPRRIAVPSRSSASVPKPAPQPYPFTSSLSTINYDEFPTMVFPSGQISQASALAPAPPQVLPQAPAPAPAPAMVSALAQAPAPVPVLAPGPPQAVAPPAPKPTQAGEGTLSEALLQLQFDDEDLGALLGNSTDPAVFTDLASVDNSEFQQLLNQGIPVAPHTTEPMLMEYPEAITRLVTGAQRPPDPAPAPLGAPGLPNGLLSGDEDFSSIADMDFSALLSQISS
Chain of NF-kB p65/p50 heterodimer (P19838 1-433, chain 2 of 2): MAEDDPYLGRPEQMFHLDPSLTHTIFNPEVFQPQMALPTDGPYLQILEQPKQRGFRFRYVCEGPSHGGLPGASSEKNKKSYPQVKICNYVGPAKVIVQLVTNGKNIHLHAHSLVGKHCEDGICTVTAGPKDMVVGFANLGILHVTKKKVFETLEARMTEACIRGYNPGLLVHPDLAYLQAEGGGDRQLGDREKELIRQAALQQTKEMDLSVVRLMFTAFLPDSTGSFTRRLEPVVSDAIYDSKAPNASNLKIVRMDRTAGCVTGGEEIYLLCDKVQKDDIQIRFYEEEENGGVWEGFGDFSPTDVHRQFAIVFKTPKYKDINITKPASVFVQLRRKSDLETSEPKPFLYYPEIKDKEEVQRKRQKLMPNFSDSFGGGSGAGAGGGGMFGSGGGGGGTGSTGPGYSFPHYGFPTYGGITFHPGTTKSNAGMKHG

Q: How did the IC50 turn out when AGTTGAGGACTTTCCAGGC was run?
A: Its IC50 is 62.4 fold molar excess.
